For 13 compounds, outcome results are on record in PubChem BioAssay AID651735 (Southern Research Specialized Biocontainment Screening …, 2012).

Calls of active or inactive are those of the source. The rule behind the calls is not given here.

This assay is described as follows: Vero 76 cell cytotoxicity, cytotoxicity control for VEEV inhibitor project, set 8 (AID 651735). The following applies: Vero 76 cells viability; series mostly up to 50 µM.
Take `CN(c1ccc(OCc2ccccc2)cc1)c1nc(=O)c2cccnc2s1`: the outcome was inactive.
With `COc1ccc(NC(=O)c2cc([N+](=O)[O-])ccc2N=C2CN(C)CCN2C)cc1` the entry was “inactive”; with `COc1ccc(CNc2nc(=O)c3cccnc3s2)cc1`, “inactive”.
With `O=c1c2cc([N+](=O)[O-])ccc2nc(CN2CCCNC2)n1-c1ccccc1` the entry was “inactive”.
With `O=c1c2cc([N+](=O)[O-])ccc2nc(CN2CCCNCC2)n1-c1ccccc1` the entry was “inactive”; with `CN1CCN(C)C(=Nc2ccc([N+](=O)[O-])cc2C(=O)Nc2ccccc2)C1`, “inactive”; with `O=c1c2cc(F)c(F)cc2nc(CN2CCNCC2)n1-c1ccccc1`, “inactive”.
As to `CCN1CCN(Cc2nc3ccc([N+](=O)[O-])cc3c(=O)n2-c2ccccc2F)CC1`, the result was inactive.
Take `CN1CCN(C)C(=Nc2ccc(C#N)cc2C(=O)Nc2ccccc2)C1`: the outcome was inactive.
Then `CCN1CCN(C2c3ncccc3C(=O)N2c2ccccc2)CC1` (stereo not drawn), with “inactive”; and `COc1ccc(Nc2nc(=O)c3cccnc3s2)cc1`, with “inactive”.
With `CN1CCN(C)C(=Nc2ccc([N+](=O)[O-])cc2C(=O)Nc2ccccc2F)C1` the entry was “inactive”.
With `CCN1CCN(Cc2nc3ccc(-c4ccccn4)cc3c(=O)n2-c2ccccc2)CC1` the entry was “inactive”.
